Data as given in PubChem BioAssay AID1159580 (chemical genetic matrix, 2015).
Where “and” joins values, the source holds several entries; their conditions need not be identical. Identical values can stand only once. Hit rate of the full screen: of about 5,500 compounds, about 2,000 (36%) were called active. Not shown: some 18% with an inconclusive outcome. Cut-off read from the data, not from the text of the source: active = normalized growth mostly below about 0.91 (no sharp cut-off); inconclusive = no clear call, values can overlap the other calls; inactive = mostly above about 0.92. The list shows a part of the results.

Test: chemical genetic growth profiling, strain panel (AID 1159580);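 note: tested at 20 µM; growth read once vehicle control cultures reached saturation at 30 °C; 1 = growth at the plate median or of vehicle wells; lower values mean less growth of the strain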
Details: S. cerevisiae deletion strains, growth OD

Measured: normalized growth

COP(=O)(OC)OC=C(Cl)Cl
inactive: locus YAL013W, strain DEP1, stronger effect = lower value 0.997 | locus YAL021C, strain ccr4, stronger effect = lower value 0.988 | locus YAL026C, strain drs2, stronger effect = lower value 0.993 | locus YAL030W, strain snc1, stronger effect = lower value 1 | locus YBL061C, strain skt5, stronger effect = lower value 0.984 | locus YBR009C, strain hhf1, stronger effect = lower value 0.991 | locus YBR021W, strain FUR4, stronger effect = lower value 1.05 | locus YBR023C, strain chs3, stronger effect = lower value 0.995 | locus YBR171W, strain sec66, stronger effect = lower value 1.01 | locus YBR229C, strain ROT2, stronger effect = lower value 0.965 | locus YBR231C, strain swc5, stronger effect = lower value 0.999 | locus YBR279W, strain paf1, stronger effect = lower value 0.992 | locus YCL011C, strain gbp2, stronger effect = lower value 0.994 | locus YCL016C, strain dcc1, stronger effect = lower value 1.01 | locus YCL029C, strain bik1, stronger effect = lower value 0.98 | locus YCL061C, strain MRC1, stronger effect = lower value 0.991 | locus YCL069W, strain vba3, stronger effect = lower value 1 | locus YCR088W, strain abp1, stronger effect = lower value 1 | locus YDL005C, strain med2, stronger effect = lower value 0.997 | locus YDL035C, strain GPR1, stronger effect = lower value 0.977 | locus YDL040C, strain nat1, stronger effect = lower value 0.989 | locus YDL074C, strain BRE1, stronger effect = lower value 0.957 | locus YDL101C, strain DUN1, stronger effect = lower value 0.964 | locus YDL134C, strain PPH21, stronger effect = lower value 0.983 | locus YDL185W, strain tfp1, stronger effect = lower value 0.947 | locus YDL192W, strain arf1, stronger effect = lower value 0.983 | locus YDR001C, strain nth1, stronger effect = lower value 0.998 | locus YDR069C, strain doa4, stronger effect = lower value 0.975 | locus YDR101C, strain arx1, stronger effect = lower value 0.986 | locus YDR137W, strain rgp1, stronger effect = lower value 0.982 | locus YDR150W, strain NUM1, stronger effect = lower value 0.985 | locus YDR159W, strain sac3, stronger effect = lower value 0.965 | locus YDR162C, strain NBP2, stronger effect = lower value 0.981 | locus YDR195W, strain ref2 0.933 | locus YDR297W, strain sur2, stronger effect = lower value 0.99 | locus YDR318W, strain mcm21, stronger effect = lower value 0.983 | locus YDR334W, strain swr1, stronger effect = lower value 1.01 | locus YDR335W, strain msn5, stronger effect = lower value 0.995 | locus YDR388W, stronger effect = lower value 0.995 | locus YDR392W, strain spt3, stronger effect = lower value 1 | locus YDR502C, strain sam2, stronger effect = lower value 0.993 | locus YEL003W, strain gim4, stronger effect = lower value 0.991 | locus YEL037C, strain rad23, stronger effect = lower value 0.986 | locus YEL061C, strain CIN8 (second series), stronger effect = lower value 0.984 | locus YEL061C, strain CIN8, stronger effect = lower value 0.989 | locus YER015W, strain faa2, stronger effect = lower value 0.982 | locus YER016W, strain bim1, stronger effect = lower value 0.99 | locus YER110C, stronger effect = lower value 0.969 | locus YER111C, strain swi4, stronger effect = lower value 0.989 | locus YER155C, strain BEM2 (second series), stronger effect = lower value 0.998 | locus YER155C, strain BEM2, stronger effect = lower value 0.991 | locus YER167W, strain BCK2, stronger effect = lower value 0.988 | locus YFR010W, strain ubp6, stronger effect = lower value 0.994 | locus YGL078C, strain dbp3, stronger effect = lower value 0.986 | locus YGL086W, strain mad1, stronger effect = lower value 0.994 | locus YGL167C, strain pmr1, stronger effect = lower value 0.994 | locus YGL173C, strain kem1, stronger effect = lower value 0.986 | locus YGL227W, strain vid30, stronger effect = lower value 0.991 | locus YGL240W, strain doc1, stronger effect = lower value 0.978 | locus YGL248W, strain PDE1, stronger effect = lower value 0.982 | locus YGL253W, strain hxk2, stronger effect = lower value 0.998 | locus YGR078C, strain PAC10, stronger effect = lower value 0.989 | locus YGR135W, strain pre9, stronger effect = lower value 0.993 | locus YGR229C, strain SMI1, stronger effect = lower value 1.01 | locus YGR252W, strain gcn5, stronger effect = lower value 0.998 | locus YHR013C, strain ard1, stronger effect = lower value 0.974 | locus YHR027C, strain rpn1, stronger effect = lower value 1.01 | locus YHR030C, strain SLT2, stronger effect = lower value 1.01 and 1.02 | locus YHR079C, strain IRE1 (second series), stronger effect = lower value 0.982 | locus YHR079C, strain IRE1, stronger effect = lower value 1.05 | locus YHR094C, strain hxt1, stronger effect = lower value 0.993 | locus YHR129C, strain ARP1, stronger effect = lower value 0.976 | locus YHR142W, strain chs7, stronger effect = lower value 0.989 | locus YHR200W, strain rpn10, stronger effect = lower value 0.989 | locus YIL066C, strain RNR3, stronger effect = lower value 1 | locus YIL073C, strain SPO22, stronger effect = lower value 1.06 | locus YIL125W, strain kgd1, stronger effect = lower value 0.98 | locus YIR030C, strain dcg1, stronger effect = lower value 0.988 | locus YJL092W, strain hpr5, stronger effect = lower value 1 | locus YJL095W, strain BCK1 (second series), stronger effect = lower value 0.996 | locus YJL095W, strain BCK1, stronger effect = lower value 1.01 and 1.03 | locus YJL115W, strain asf1, stronger effect = lower value 0.998 | locus YJL129C, strain trk1, stronger effect = lower value 1.01 | locus YJL134W, strain LCB3, stronger effect = lower value 1 | locus YJL154C, strain vps35, stronger effect = lower value 0.997 | locus YJL164C, strain tpk1, stronger effect = lower value 0.992 | locus YJL166W, strain qcr8, stronger effect = lower value 0.992 | locus YJL168C, strain set2, stronger effect = lower value 0.981 | locus YJL187C, strain SWE1 (second series), stronger effect = lower value 0.976 | locus YJL187C, strain SWE1, stronger effect = lower value 1 | locus YJR043C, strain POL32, stronger effect = lower value 0.988 | locus YJR066W, strain TOR1, stronger effect = lower value 0.981
